Experimental data as given in the supplement of paper PMC8866396.
± gives the standard deviation of the averaged measurements.

What follows are molecules tested on IL-6-GFP PC-9 (assay: cell viability (CCK-8 OD) relative to DMSO control (fraction of control); higher = more viable cells). Conditions: compound concentration: 10 uM; treatment time: 48 h.
Outline: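 In 96-well plates, 3000 cells/well of PC-9 or PC-9GR lung cancer cells with lentiviral IL-6-GFP overexpression received each compound of a purchased 510-compound library at a final 10 μM for 48 h. Viability, measured by CCK-8 absorbance, is each well's optical density relative to the vehicle control well. Data come from two independent replicates.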

Row | SMILES | cell viability
1 | Cl.Cl.O=C(O)COCCN1CCN(C(c2ccccc2)c2ccc(Cl)cc2)CC1 (centres undefined) [Cetirizine DiHCl] | 1.02 ± 0.033
2 | COc1ccc(S(=O)(=O)N(C(C)=O)c2ccccc2/C=C/c2cc[n+]([O-])cc2)cc1 | 0.753 ± 0.018
3 | C=C1C(=O)OC2C1CCC(=C)C1CCC(=C)C12 (centres undefined) [Dehydrocostus Lactone] | 0.808 ± 0.077
4 | Cc1nc(Nc2ncc(C(=O)Nc3c(C)cccc3Cl)s2)cc(N2CCN(CCO)CC2)n1.Cl [Dasatinib hydrochloride] | 0.438 ± 0.063
5 | C#Cc1cccc(Nc2ncnc3cc(OCCOC)c(OCCOC)cc23)c1 [Erlotinib] | 0.616 ± 0.035
6 | Nc1cc(C(Cl)=C(Cl)Cl)c(S(N)(=O)=O)cc1S(N)(=O)=O [Clorsulon] | 1.08 ± 0.11
7 | CC(C(=O)O)c1ccc2c(c1)CC(=O)c1ccccc1S2 (centres undefined) [Zaltoprofen] | 0.542 ± 0.067
8 | C=C1CCC2C(C)(CO)C(O)CCC2(C)C1C/C=C1\C=COC1=O (centres undefined) [Dehydroandrographolide] | 1.24 ± 0.12
9 | CNC(=NC#N)NCCSCc1nc[nH]c1C [Cimetidine] | 1.15 ± 0.23
10 | Cc1nc2ccc(CN(C)c3ccc(C(=O)NC(CCC(=O)O)C(=O)O)s3)cc2c(=O)[nH]1 (centres undefined) [Raltitrexed] | 0.506 ± 0.17
11 | O=NN(CCCl)C(=O)NCCCl [Carmustine] | 1.26 ± 0.063
12 | COc1cc2c(cc1OC)C1CC(OC(=O)C(N)C(C)C)C(CC(C)C)CN1CC2.Cc1ccc(S(=O)(=O)O)cc1.Cc1ccc(S(=O)(=O)O)cc1 (centres undefined) [Valbenazine tosylate] | 1.01 ± 0.084
13 | O=S(=O)([O-])CCS.[Na+] [Mesna] | 0.95 ± 0.07
14 | Cn1c(=O)cc(N2CCCC(N)C2)n(Cc2cc(F)ccc2C#N)c1=O.O=C(O)CCC(=O)O (centres undefined) [Trelagliptin succinate] | 1.07 ± 0.15
15 | COC(=O)c1cc(OC)c2c(c1-c1c(C(=O)OC)cc(OC)c3c1OCO3)OCO2 [Bifendate] | 1.25 ± 0.027
16 | COc1cc2ncnc(Nc3ccc(F)c(Cl)c3)c2cc1NC(=O)/C=C/CN1CCCCC1 | 0.443 ± 0.033
17 | Cl.Clc1ccc(CCCOCCCN2CCCCC2)cc1 [Pitolisant hydrochloride] | 1.13 ± 0.28
18 | C=CCC1/C=C(\C)CC(C)CC(OC)C2OC(O)(C(=O)C(=O)N3CCCCC3C(=O)OC(/C(C)=C/C3CCC(O)C(OC)C3)C(C)C(O)CC1=O)C(C)CC2OC (centres undefined) [Tacrolimus (FK506)] | 1.34 ± 0.11
19 | CCC(Nc1ncnc2[nH]cnc12)c1nc2cccc(F)c2c(=O)n1-c1ccccc1 (centres undefined) [Idelalisib (CAL-101, GS-1101)] | 0.858 ± 0.15
20 | CN1CCC(=C2c3ccccc3C=Cc3ccccc32)CC1.Cl [Cyproheptadine hydrochloride] | 1.07 ± 0.17

Row | SMILES | cell viability
21 | O=C(O)c1cc(O)c(O)c(O)c1 [Gallic acid] | 0.369 ± 0.14
22 | NC(=O)c1cccc2cn(-c3ccc(C4CCCNC4)cc3)nc12 (centres undefined) [Niraparib (MK-4827)] | 0.918 ± 0.045
23 | Nc1n[n+]([O-])c2ccccc2[n+]1[O-] [Tirapazamine] | 0.676 ± 0.12
24 | COC1CC2CCC(C)C(O)(O2)C(=O)C(=O)N2CCCCC2C(=O)OC(C(C)CC2CCC(OP(C)(C)=O)C(OC)C2)CC(=O)C(C)/C=C(\C)C(O)C(OC)C(=O)C(C)CC(C)/C=C/C=C/C=C/1C (centres undefined) [Ridaforolimus (Deforolimus, MK-8669)] | 0.571 ± 0.42
25 | Cc1cnc(C(=O)NC2CCCCC/C=C\C3CC3(C(=O)NS(=O)(=O)C3CC3)NC(=O)C3CC(Oc4nc5ccccc5c5ccccc45)CN3C2=O)cn1 (centres undefined) [Paritaprevir (ABT-450)] | 0.874 ± 0.28
26 | CCC(=O)OC1(C(=O)CCl)C(C)CC2C3CC(F)C4=CC(=O)C=CC4(C)C3(F)C(O)CC21C (centres undefined) [Halobetasol Propionate] | 1.05 ± 0.29
27 | CC(Nc1ncnc2[nH]cnc12)c1cc2cccc(Cl)c2c(=O)n1-c1ccccc1 (centres undefined) [Duvelisib (IPI-145, INK1197)] | 1.1 ± 0.12
28 | CCCCCCCCCCCC1=C(O)C(=O)C=C(O)C1=O [Embelin] | 1.12 ± 0.44
29 | C[S+](C)CCC(N)C(=O)O.[Cl-] (centres undefined) | 1.08 ± 0.22
30 | O=S1(=O)CCN(CN2CCS(=O)(=O)NC2)CN1 [Taurolidine] | 1.234 ± 0.011
31 | CC(=O)OC1C(=O)C2(C)C(O)CC3OCC3(OC(C)=O)C2C(OC(=O)c2ccccc2)C2(O)CC(OC(=O)C(O)C(NC(=O)c3ccccc3)c3ccccc3)C(C)=C1C2(C)C (centres undefined) [Paclitaxel] | 0.57 ± 0.026
32 | Cc1nc(Nc2ccc(F)cc2)nc(N2CCc3ccccc3C2C)c1C.Cl (centres undefined) [Revaprazan Hydrochloride] | 1.14 ± 0.043
33 | CC(C(=O)O)c1ccc(-c2ccccc2)c(F)c1 (centres undefined) [Flurbiprofen] | 0.9552 ± 0.0084
34 | O=C(Nc1ccc(O)cc1)c1ccccc1O [Osalmid] | 1.25 ± 0.1
35 | CCC1(O)CC2CN(CCc3c([nH]c4ccccc34)C(C(=O)OC)(c3cc4c(cc3OC)N(C=O)C3C(O)(C(=O)OC)C(OC(C)=O)C5(CC)C=CCN6CCC43C65)C2)C1 (centres undefined) [Vincristine] | 0.631 ± 0.041
36 | NC(CC(=O)N1CCn2c(nnc2C(F)(F)F)C1)Cc1cc(F)c(F)cc1F.O.O=P(O)(O)O (centres undefined) [Sitagliptin phosphate monohydrate] | 0.812 ± 0.47
37 | CC(C(=O)O)c1cccc(C(=O)c2ccccc2)c1 (centres undefined) [Ketoprofen] | 1.02 ± 0.11
38 | C=CC(=O)N1CCCC(n2nc(-c3ccc(Oc4ccccc4)cc3)c3c(N)ncnc32)C1 (centres undefined) | 0.509 ± 0.18
39 | CC(=O)Nc1ccc(CC(=O)O)cc1 [Actarit] | 1.15 ± 0.07
